Rce1 inh: yeast Ras-converting enzyme inhibition. Q03530. yeast membranes, quenched prenylated peptide cleavage fluorescence. calls only. hit rate 0.27% among 290,000;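 active = fall in fluorescence gain of 50% or more versus controls, with final raw signal at or below 3038400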;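 note: plate controls were neutral control wells for no effect and wells lacking membranes for full effect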
ALR H2O2 inh: inhibitors of human sulfhydryl oxidase ALR | purified ALR, DTT oxidation, H2O2 HRP-luminol luminescence | AID 485317 | hit rate 3.8% among 290,000 | P55789 | inhibition, % (test concentration not listed);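 active = mean replicate inhibition above about 79%, with every replicate also reaching it, limit read from the data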
Efflux pump mplx: antifungal efflux pump inhibition, Nile Red retention | S. cerevisiae Candida pump triplex | inhibition, % at 10 µM | hit rate 0.44% among 330,000 | AID 485275;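 active = plate passing quality check with inhibition over a set limit, or well fluorescence over plate mean plus 4 SD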;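 note: Nile Red retained in pooled yeast measured as flow cytometry median fluorescence; 0% = buffer negative control and 100% = Enniatin B positive control; higher means more Nile Red kept so more efflux inhibition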
GRK2 inh: blocks RNA aptamer binding to human GRK2; P25098; bead flow cytometry, FAM-aptamer displacement from GRK2; inhibition of aptamer binding, % at 10 µM; hit rate 0.59% among 330,000;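 active = inhibition of aptamer binding above 40%, roughly 3 SD of noise, on plates passing a quality check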;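 note: median bead fluorescence of bound FAM aptamer so fluorescent compounds give negative values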
HDAC3 inh: inhibitors of human histone deacetylase 3; O15379; recombinant HDAC3, fluorogenic peptide/trypsin coupled, fluorescence; inhibition, % at 8.3 µM; hit rate 0.15% among 320,000; in the data active = inhibition above about 26%, passing the limit was not always enough
Target sequence (O15379 whole entry, looked up): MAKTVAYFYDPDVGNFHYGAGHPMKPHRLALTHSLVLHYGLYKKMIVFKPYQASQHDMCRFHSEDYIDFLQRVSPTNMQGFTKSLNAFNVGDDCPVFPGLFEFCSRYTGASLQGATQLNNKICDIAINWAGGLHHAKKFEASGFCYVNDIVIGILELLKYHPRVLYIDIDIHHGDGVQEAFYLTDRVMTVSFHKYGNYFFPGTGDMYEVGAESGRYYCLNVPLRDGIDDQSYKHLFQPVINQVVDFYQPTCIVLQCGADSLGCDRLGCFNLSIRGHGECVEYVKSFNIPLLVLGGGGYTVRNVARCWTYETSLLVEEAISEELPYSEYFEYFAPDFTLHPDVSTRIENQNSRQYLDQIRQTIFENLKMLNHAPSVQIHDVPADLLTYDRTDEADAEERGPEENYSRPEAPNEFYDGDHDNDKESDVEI
Rtt109 HAT inh: inhibitors of Candida albicans Rtt109/Vps75 histone acetyltransferase; Q5AAJ8; purified Rtt109/Vps75, ThioGlo CoA-SH fluorescence, 4 h; inhibition, % at 34.9 µM; hit rate 0.16% among 330,000; AID 540336;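 active = inhibition of at least 50% in every replicate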
Target sequence (Q5AAJ8 whole entry, looked up): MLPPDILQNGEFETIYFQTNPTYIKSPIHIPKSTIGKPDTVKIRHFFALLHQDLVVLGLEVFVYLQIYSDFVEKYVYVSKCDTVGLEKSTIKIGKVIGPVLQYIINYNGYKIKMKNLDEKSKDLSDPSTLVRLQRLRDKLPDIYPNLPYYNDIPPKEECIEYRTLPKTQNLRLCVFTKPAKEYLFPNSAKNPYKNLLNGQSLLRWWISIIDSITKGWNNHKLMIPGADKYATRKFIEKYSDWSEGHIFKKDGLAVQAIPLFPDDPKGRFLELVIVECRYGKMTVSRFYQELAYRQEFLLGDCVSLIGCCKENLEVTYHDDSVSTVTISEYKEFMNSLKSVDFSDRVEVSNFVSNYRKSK
Cmpd fluor yeast: compound fluorescence in yeast efflux pump counter-screen; fluorescence ratio to DMSO, % at 10 µM; shares compounds with Efflux pump mplx; hit rate 4% among 1,700; S. cerevisiae AD/pABC3, flow cytometry;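 active = fluorescence ratio to DMSO above its plate's cutoff, the plate mean ratio plus 5 SD, cut at about 210% in these data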;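 note: unstained yeast with no Nile Red so the signal is compound autofluorescence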
CaMdr1 efflux inh: Candida Mdr1 efflux pump inhibition. shares compounds with Efflux pump mplx. S. cerevisiae AD/CaMDR1, Nile Red efflux, flow cytometry. inhibition, % at 10 µM. hit rate 1% among 1,700; in the data active = inhibition above about 26%;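 note: 0% = DMSO vehicle and 100% = reference inhibitor; higher means more Nile Red retained so more efflux inhibition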
CaCdr2 efflux inh: blocks the Candida albicans Cdr2 efflux pump in yeast; Nile Red retention ratio vs DMSO, % at 10 µM; shares compounds with Efflux pump mplx; AID 588520; hit rate 4% among 1,700; S. cerevisiae AD/CaCDR2, Nile Red retention, flow cytometry; in the data active = Nile Red retention ratio vs DMSO above about 190%;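 note: higher ratio means more blocking of Cdr2 efflux of the dye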
CaCdr1 efflux inh: Candida Cdr1 efflux pump inhibition; S. cerevisiae AD/CaCDR1, Nile Red efflux, flow cytometry; shares compounds with Efflux pump mplx; inhibition, % at 10 µM; hit rate 1% among 1,700;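 active = inhibition above the screen-wide mean plus twice its standard deviation, cut at about 32% in these data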
* hit, by the source's call; i = inactive; / = no result given; + = active, no number. A selection: hits, their analogues and other compounds. The true share with any hit is near 4.5%.

SMILES | Rce1 inh | ALR H2O2 inh | Efflux pump mplx | GRK2 inh | HDAC3 inh | Rtt109 HAT inh | Cmpd fluor yeast | CaMdr1 efflux inh | CaCdr2 efflux inh | CaCdr1 efflux inh
CCO[C@@H]1OC(C(=O)Nc2ccccc2)=C[C@H](c2ccc(Br)cc2)[C@H]1CCCO | i | -7.8 | 0.8* | 0.0 | 13.3 | 11.9 | 100.0 | -0.2 | 120.6 | 0.1
NC(=O)c1ccc(NC(=O)COC(=O)c2c[nH]c3ccccc23)cc1 | / | / | / | / | / | 1.5 | / | / | / | /
CC(C)OC(=O)c1ccc2nc3ccccc3nc2c1 | i | 28.2 | -0.1 | 7.0 | 6.7 | -11.9 | / | / | / | /
Cc1ccc2[nH]c(C)c(/C=C/c3cc[n+](C)cc3)c2c1 | i | 99.3* | 20.0* | 0.0 | 16.8 | 0.2 | + | 16.3 | 317.0* | 15.5
OC(COCc1cccs1)CN1CCN(c2cccc(C(F)(F)F)c2)CC1 (centres undefined) | i | -1.1 | 6.8* | 0.0 | 13.7 | 8.5 | 105.6 | 0.0 | 112.4 | 0.0
O=C(NNC(=O)c1ccc(S(=O)(=O)N2CCOCC2)cc1)c1ccccc1 | i | 2.5 | 0.2 | 10.0 | -3.5 | -5.1 | / | / | / | /
COc1cc(/C=C2\SC(=Nc3ccccc3OC)NC2=O)ccc1O | i | 99.1* | 0.6* | 5.0 | -4.5 | 1.4 | 110.0 | -0.1 | 107.2 | 0.1
CC(CCc1ccco1)NC(=O)c1cccc2c1C(=O)N(C1CCCCC1)C2 (centres undefined) | / | 1.2 | 0.1 | 6.0 | 4.0 | 8.8 | / | / | / | /
Cc1ccc(-n2c(=O)[nH]c3c(C(N)=O)nc(-c4ccc(C)o4)nc32)cc1 | i | 65.9 | -0.1 | 11.0 | 7.2 | -1.3 | 98.6 | -0.2 | 93.0 | -0.4
COc1ccc(C(C(=O)NC(C)(C)C)N(CCO)C(=O)CCC(=O)Nc2cc(C)on2)cc1 (centres undefined) | i | / | -0.2 | 0.0 | -0.7 | 1.2 | 97.2 | -0.5 | 101.7 | -0.1
CC(=O)Nc1ccc(S(=O)(=O)NNC(=O)C(=O)NNc2ccccn2)cc1 | i | / | -0.1 | 0.0 | 4.0 | -1.4 | / | / | / | /
CCCCc1ccc(NC(=S)NCc2ccc(OC)cc2)cc1 | i | 0.1 | 0.1 | 0.0 | 0.2 | / | / | / | / | /
Cc1ccc(S(=O)(=O)N(CC(=O)N/N=C/c2cccc3c2OCCO3)c2ccccc2F)cc1 | / | -14.6 | 0.5* | 0.0 | -1.2 | -4.0 | 89.9 | -0.1 | 108.3 | -0.1
CCOc1cc(OCC)cc(C(=O)NCc2ccco2)c1 | i | -7.1 | 0.0 | 0.0 | 5.3 | 1.2 | / | / | / | /
CCOC(=O)c1c(NC(=O)c2ccn(CC)n2)sc2c1CCC2 | i | 4.3 | 0.4* | 4.0 | -1.7 | 1.7 | 97.8 | -0.1 | 98.1 | 0.0
Cc1ccc(S(=O)(=O)Nc2cc(-c3ccccc3)nn2C)cc1 | i | -6.9 | 0.5* | 2.0 | 3.0 | / | 96.6 | -0.2 | 97.7 | 0.0
CC1Cc2ccccc2N1CC(=O)Nc1ccc2c(c1)OCO2 (centres undefined) | i | -7.5 | 12.1* | 0.0 | -6.4 | 3.9 | 133.6 | 1.1 | 103.9 | 0.5
COc1ccc(C2CC(c3ccccc3C(F)(F)F)=NN2c2ccc(S(N)(=O)=O)cc2)cc1 (centres undefined) | / | / | 55.6* | 4.0 | / | 1.4 | 93.5 | -0.2 | 113.8 | -0.1
COc1cc(/C=C/C(=O)c2ccc(O)cc2)ccc1OCC#N | i | 60.2 | 11.4* | 0.0 | 4.3 | 4.2 | 95.0 | -0.4 | 108.0 | 0.0
COc1ccc(CC(=O)OCC(=O)NCc2ccc(C)cc2)cc1OC | / | -15.2 | 0.1 | 1.0 | 0.2 | 3.3 | / | / | / | /
O=C1CCC(C(=O)Nc2cccc(Br)c2)N1 (centres undefined) | i | / | 0.0 | 1.0 | -4.3 | -9.7 | / | / | / | /
Cn1cccc1/C=C1\SC(=S)N(NC(=O)c2ccccc2O)C1=O | i | 2.6 | 0.1 | 0.0 | 8.6 | -2.2 | / | / | / | /
COc1ccc(C(=O)N2CCN(c3ccccc3)CC2)cc1S(=O)(=O)N1CCCC1 | i | / | 6.2* | 2.0 | -4.4 | -1.4 | 109.5 | 0.0 | 110.1 | -0.2
COc1ccc(NC(=O)Nc2cccc3c2O[C@H](CN(C)C(=O)NC2CCCCC2)[C@@H](C)CN([C@H](C)CO)C3=O)cc1 | / | -5.2 | 0.2 | 0.0 | -2.0 | 2.4 | 102.2 | -0.2 | 118.5 | 0.1
CCOc1ccc(NC(=O)N(CCCN2CCOCC2)Cc2cccnc2)cc1 | i | -6.3 | -0.3 | 0.0 | 2.6 | -7.4 | / | / | / | /
SMILES | Rce1 inh | ALR H2O2 inh | Efflux pump mplx | GRK2 inh | HDAC3 inh | Rtt109 HAT inh | Cmpd fluor yeast | CaMdr1 efflux inh | CaCdr2 efflux inh | CaCdr1 efflux inh
CCc1ccc(C2=NN(S(C)(=O)=O)C(c3cccs3)C2)cc1 (centres undefined) | i | -1.7 | 3.0* | 0.0 | -2.8 | 1.4 | 125.1 | 0.8 | 151.0 | 1.2
O=[N+]([O-])c1ccc(NCc2ccccc2)nc1 | i | -6.8 | 37.8* | 2.0 | -4.3 | -2.7 | 83.3 | 0.2 | 99.6 | -0.4
C=CCN(CC(O)c1cccc([N+](=O)[O-])c1)C(C)CCc1ccccc1 (centres undefined) | i | / | -0.1 | 0.0 | 11.5 | 8.3 | / | / | / | /
Cc1cc(O)c(Sc2ncn[nH]2)cc1NS(=O)(=O)c1ccc(Cl)cc1 | / | 92.7* | -0.1 | 1.0 | 6.4 | 7.3 | 103.1 | 0.2 | 96.3 | 0.1
COc1cc(CC(=O)N2CCN(C(=O)C3CCCO3)CC2)cc(OC)c1OC (centres undefined) | / | -1.4 | -0.1 | 1.0 | -0.4 | -7.1 | / | / | / | /
Cc1cc(C(=O)NNS(=O)(=O)c2ccc(C(C)(C)C)cc2)nn1C(C)(C)C | / | 27.4 | 0.6* | 2.0 | 4.1 | 5.2 | 101.1 | -0.2 | 108.3 | -0.1
CCN(C(=O)CSc1n[nH]c(N)n1)C1CCCCC1 | / | / | -0.1 | 0.0 | 8.0 | 14.1 | / | / | / | /
O=C(O)C1CCC(CNS(=O)(=O)c2ccccc2)CC1 (centres undefined) | i | -3.6 | 0.1 | 0.0 | 2.1 | 3.6 | / | / | / | /
COc1ccc(-c2nsc(C(=O)N(c3ccc(F)cc3)C(C(=O)NC3CCCC3)c3ccc(OC)cc3)c2N)cc1 (centres undefined) | i | -8.2 | 0.3* | 1.0 | -0.2 | -2.1 | 106.8 | 0.1 | 106.0 | -0.1
CCN(CC)C(=O)CSc1nnc(-c2ccncc2)n1N | i | 7.7 | 5.9* | 0.0 | 3.2 | 5.9 | 109.5 | 0.2 | 97.7 | 1.0
Cn1cc(/C=C/c2cc[n+](C)cc2)c2cc(Cl)ccc21 | i | / | 5.9* | 0.0 | 5.5 | 6.3 | 735.4* | 2.9 | 99.3 | 2.0
